Legend:
Assay in all cases: log2 ratio of Biotin-Ahx-Ub-VS probe labelling (fragment/DMSO); higher = less target engagement (more negative = stronger competition), active = hit call of the paper (q ≤ 0.05, log2 ratio ≤ -1)
Conditions in all cases: compound concentration: 200 uM; treatment time: 3 h
[1] = molecular target: T1, USP19 (UniProt O94966)
T1 sequence (whole entry): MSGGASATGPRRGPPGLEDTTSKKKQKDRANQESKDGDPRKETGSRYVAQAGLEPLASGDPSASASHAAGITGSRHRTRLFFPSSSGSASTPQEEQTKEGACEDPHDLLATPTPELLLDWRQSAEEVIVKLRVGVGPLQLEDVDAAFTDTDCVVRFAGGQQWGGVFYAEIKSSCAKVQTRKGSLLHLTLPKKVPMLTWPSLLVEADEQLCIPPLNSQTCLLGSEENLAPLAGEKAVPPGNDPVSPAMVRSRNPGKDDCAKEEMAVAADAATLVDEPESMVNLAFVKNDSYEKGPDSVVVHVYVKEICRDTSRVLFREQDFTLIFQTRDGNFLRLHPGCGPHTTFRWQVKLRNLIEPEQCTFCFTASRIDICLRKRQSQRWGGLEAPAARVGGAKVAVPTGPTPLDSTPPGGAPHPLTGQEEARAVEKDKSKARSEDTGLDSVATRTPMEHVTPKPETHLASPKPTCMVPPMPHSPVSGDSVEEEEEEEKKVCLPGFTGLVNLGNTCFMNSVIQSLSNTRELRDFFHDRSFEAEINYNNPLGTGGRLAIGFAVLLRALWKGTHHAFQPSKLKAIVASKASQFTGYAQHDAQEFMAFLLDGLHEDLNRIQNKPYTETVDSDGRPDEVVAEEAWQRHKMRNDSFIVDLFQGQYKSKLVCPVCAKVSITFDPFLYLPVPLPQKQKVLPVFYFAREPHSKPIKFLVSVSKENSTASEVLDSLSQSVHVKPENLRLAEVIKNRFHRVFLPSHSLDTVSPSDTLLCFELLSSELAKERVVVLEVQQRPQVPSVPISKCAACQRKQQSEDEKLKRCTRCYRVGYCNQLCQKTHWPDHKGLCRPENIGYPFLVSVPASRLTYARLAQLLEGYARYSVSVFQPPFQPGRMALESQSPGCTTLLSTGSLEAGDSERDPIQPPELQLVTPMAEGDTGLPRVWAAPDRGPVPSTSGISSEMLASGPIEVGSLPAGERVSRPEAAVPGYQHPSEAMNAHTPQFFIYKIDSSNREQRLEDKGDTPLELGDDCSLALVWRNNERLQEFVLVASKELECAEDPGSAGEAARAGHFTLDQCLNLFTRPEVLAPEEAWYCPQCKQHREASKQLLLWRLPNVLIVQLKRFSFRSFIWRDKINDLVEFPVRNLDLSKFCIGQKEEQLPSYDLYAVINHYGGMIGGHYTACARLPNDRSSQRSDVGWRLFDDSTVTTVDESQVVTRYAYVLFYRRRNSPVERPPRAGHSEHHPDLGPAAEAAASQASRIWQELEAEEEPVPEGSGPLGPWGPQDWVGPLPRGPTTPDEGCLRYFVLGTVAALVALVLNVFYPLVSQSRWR
How it was run: (§1)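 Global-median-normalised Spectronaut label-free quantities were compared by unpaired t-test, and values are average log2 ratios of fragment over vehicle. Only proteins with ≥2 unique peptides were used. HEK293T lysate (495 µg per sample) was treated in triplicate with fragment at 200 µM or vehicle for 3 h and then with Biotin-Ahx-Ub-VS at 0.5 µM final for 1 h. Labelled DUBs were then NeutrAvidin-enriched, digested with LysC and trypsin, and run by diaPASEF LC-MS/MS.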

[2] = molecular target: T2, USP22 (UniProt Q9UPT9)
T2 sequence (whole entry): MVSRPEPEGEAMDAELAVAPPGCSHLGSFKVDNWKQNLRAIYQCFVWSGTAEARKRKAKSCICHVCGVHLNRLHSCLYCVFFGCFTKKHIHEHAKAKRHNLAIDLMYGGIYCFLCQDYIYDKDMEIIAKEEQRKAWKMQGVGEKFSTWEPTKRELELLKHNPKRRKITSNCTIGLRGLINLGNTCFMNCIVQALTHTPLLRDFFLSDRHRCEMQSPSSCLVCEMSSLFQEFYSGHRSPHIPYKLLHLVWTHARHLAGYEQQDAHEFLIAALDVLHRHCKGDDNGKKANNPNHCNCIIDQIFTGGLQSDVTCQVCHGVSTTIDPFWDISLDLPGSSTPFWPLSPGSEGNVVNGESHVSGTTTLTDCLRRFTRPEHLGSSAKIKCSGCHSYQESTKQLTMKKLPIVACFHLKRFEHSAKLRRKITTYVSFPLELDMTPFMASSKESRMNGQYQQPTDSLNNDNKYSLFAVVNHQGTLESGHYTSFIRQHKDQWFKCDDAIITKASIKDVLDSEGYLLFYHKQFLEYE
How it was run: as §1

[3] = molecular target: USP24 (UniProt Q9UPU5)
Chain of USP24 (Q9UPU5 whole entry): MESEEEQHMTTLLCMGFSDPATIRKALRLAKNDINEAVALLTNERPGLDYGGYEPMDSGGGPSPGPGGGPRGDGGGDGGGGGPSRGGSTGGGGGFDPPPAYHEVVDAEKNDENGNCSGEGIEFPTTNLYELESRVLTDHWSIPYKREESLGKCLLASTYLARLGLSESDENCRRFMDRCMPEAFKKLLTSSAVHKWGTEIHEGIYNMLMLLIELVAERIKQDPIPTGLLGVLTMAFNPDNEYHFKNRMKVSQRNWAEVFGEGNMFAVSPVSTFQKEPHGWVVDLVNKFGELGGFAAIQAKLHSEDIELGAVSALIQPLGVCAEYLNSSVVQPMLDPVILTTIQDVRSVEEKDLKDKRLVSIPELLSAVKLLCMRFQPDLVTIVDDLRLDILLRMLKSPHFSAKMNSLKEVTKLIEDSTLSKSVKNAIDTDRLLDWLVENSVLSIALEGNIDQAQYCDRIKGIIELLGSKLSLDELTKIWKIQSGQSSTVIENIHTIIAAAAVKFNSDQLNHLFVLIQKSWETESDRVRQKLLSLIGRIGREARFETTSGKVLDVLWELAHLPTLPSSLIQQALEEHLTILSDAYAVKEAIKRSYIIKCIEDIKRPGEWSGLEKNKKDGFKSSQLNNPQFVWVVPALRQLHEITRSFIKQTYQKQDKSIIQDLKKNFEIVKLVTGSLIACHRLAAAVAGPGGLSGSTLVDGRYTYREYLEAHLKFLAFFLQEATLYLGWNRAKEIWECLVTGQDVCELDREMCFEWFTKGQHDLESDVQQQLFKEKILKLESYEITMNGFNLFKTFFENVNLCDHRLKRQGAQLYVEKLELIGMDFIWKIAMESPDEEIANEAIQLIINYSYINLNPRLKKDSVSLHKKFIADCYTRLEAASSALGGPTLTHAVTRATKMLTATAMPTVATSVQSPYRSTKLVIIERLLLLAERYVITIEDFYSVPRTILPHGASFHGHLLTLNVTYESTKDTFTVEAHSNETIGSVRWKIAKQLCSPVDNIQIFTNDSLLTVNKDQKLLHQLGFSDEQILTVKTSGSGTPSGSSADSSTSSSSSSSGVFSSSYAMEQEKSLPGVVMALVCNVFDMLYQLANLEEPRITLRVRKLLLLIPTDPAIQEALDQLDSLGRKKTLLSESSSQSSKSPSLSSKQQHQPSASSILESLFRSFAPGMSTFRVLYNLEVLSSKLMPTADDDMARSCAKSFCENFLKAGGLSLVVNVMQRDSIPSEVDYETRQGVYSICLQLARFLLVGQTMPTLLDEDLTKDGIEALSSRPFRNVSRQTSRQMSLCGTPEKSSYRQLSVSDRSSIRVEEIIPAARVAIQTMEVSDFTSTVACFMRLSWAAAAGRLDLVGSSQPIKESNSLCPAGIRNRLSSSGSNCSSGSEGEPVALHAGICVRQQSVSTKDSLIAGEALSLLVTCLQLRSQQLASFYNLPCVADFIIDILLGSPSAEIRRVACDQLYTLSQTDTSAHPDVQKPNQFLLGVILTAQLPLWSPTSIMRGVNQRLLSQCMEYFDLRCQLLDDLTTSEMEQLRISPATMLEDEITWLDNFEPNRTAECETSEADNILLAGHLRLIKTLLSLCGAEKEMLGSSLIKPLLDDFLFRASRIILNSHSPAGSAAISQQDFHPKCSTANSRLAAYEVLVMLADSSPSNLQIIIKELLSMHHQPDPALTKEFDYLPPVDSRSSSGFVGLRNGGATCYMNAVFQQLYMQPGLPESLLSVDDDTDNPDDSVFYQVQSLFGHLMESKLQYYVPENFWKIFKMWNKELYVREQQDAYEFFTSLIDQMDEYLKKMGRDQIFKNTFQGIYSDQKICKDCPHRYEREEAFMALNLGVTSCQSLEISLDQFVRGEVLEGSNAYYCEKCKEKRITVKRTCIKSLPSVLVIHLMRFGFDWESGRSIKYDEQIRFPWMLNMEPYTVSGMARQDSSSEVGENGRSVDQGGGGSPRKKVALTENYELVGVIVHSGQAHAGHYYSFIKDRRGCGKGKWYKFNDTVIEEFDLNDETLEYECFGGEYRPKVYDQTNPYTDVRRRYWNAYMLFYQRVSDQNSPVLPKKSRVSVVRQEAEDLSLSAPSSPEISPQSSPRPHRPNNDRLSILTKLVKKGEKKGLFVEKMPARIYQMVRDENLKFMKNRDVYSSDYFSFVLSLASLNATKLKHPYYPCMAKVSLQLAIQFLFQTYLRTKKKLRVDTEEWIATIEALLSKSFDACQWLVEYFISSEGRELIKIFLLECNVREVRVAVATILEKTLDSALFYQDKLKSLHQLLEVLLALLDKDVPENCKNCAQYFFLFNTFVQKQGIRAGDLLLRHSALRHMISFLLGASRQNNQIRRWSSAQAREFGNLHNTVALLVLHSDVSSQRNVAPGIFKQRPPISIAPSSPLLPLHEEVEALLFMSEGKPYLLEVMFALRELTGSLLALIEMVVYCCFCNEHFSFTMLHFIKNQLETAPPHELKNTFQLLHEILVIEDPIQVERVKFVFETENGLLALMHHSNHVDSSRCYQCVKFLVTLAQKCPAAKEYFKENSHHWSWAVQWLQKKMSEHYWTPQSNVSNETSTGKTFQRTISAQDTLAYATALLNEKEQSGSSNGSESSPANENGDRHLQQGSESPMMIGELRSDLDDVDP
How it was run: as §1

[4] = molecular target: T3, USP25 (UniProt Q9UHP3)
T3 sequence (whole entry): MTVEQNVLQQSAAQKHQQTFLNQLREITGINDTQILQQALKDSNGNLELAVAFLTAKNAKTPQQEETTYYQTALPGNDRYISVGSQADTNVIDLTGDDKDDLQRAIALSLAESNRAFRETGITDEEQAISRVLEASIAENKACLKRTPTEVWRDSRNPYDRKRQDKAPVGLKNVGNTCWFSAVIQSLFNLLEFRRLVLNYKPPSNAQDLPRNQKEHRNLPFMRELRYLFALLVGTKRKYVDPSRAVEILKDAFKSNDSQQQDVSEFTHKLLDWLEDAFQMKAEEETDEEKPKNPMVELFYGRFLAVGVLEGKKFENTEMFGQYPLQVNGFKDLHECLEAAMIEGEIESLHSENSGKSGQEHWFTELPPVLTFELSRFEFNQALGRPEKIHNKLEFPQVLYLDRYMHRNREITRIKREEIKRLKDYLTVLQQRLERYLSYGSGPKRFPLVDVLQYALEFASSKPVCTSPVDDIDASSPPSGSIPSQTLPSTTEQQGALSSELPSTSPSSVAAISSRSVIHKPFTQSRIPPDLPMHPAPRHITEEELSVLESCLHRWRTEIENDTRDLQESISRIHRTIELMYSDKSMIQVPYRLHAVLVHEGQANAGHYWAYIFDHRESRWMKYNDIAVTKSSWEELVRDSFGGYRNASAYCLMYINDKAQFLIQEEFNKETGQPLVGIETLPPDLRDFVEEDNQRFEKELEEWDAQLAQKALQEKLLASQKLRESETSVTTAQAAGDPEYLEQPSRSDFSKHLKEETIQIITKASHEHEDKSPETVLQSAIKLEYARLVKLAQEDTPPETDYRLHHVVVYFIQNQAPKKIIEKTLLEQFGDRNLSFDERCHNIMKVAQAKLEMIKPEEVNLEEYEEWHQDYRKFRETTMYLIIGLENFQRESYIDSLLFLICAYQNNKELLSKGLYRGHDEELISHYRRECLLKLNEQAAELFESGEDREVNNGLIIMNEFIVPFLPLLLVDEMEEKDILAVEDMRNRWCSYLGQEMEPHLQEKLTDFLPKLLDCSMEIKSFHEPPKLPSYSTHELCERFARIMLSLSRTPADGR
How it was run: as §1

[5] = molecular target: T4, USP28 (UniProt Q96RU2)
T4 sequence (whole entry): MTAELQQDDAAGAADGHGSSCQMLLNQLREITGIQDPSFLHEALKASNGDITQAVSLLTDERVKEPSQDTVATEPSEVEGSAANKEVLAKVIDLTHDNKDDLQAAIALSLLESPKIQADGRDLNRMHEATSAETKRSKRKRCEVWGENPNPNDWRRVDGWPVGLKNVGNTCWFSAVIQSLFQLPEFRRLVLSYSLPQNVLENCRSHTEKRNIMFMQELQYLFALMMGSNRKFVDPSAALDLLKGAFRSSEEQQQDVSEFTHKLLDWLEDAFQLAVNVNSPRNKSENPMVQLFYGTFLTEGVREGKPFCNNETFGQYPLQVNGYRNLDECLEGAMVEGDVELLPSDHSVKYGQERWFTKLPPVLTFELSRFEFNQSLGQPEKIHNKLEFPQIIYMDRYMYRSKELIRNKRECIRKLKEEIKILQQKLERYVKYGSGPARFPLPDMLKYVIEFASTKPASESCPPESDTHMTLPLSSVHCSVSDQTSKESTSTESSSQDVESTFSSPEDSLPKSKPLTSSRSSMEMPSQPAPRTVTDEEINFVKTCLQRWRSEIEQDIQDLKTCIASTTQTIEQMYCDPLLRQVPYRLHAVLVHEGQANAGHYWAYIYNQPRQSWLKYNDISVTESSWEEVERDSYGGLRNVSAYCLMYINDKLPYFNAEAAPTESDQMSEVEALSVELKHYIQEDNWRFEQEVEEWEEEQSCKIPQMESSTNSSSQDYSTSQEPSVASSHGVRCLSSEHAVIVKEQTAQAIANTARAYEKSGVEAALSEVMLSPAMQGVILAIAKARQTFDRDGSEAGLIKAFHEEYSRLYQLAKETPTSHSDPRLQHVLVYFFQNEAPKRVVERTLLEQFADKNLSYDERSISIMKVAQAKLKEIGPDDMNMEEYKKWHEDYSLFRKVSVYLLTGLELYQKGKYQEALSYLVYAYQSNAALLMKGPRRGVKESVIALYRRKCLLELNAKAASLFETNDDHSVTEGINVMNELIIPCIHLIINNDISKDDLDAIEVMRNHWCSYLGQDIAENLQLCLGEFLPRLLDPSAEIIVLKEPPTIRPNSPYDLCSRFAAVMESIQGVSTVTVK
How it was run: as §1

Measured: log2 ratio of Biotin-Ahx-Ub-VS probe labelling

CC1(NC(=O)CCl)CCS(=O)(=O)C1 (stereo not given)
inactive: [1] -0.59 | [2] -0.238 | [3] -0.659 | [4] -0.695 | [5] -0.835
